The values below come from PubChem BioAssay AID1376 (SRMLSC, 2008).

Among all 220,000 compounds or so, about 530 (0.24%) were called active. The sample holds actives, similar compounds and a random draw of the others, so the mix is not that of the screen. Measured potencies and affinities stand elsewhere. Unmarked numbers belong to inactive results. No stated cut-off is given here; in the data, active means inhibition above about 13%; inconclusive means no clear call, values can overlap the other calls; inactive means below that.

Bifunctional protein GlmU (Mycobacterium tuberculosis (strain ATCC 25618 / H37Rv)), sequence (P9WMN3 whole entry, looked up): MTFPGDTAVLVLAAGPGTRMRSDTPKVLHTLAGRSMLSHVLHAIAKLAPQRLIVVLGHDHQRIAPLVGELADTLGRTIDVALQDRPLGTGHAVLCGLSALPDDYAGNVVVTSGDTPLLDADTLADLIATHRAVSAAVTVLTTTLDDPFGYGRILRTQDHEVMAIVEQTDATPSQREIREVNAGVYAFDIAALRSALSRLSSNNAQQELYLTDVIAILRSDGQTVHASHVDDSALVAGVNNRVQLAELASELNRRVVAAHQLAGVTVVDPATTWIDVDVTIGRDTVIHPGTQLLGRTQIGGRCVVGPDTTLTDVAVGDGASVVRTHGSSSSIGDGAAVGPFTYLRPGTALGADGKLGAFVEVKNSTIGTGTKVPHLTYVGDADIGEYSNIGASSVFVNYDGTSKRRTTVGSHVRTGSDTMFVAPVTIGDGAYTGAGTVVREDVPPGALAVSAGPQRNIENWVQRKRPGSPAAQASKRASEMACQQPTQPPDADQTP

The experiment concerns the target Bifunctional protein GlmU (Mycobacterium tuberculosis (strain ATCC 25618 / H37Rv)) (UniProt P9WMN3). As to the kind of experiment: inhibition of mycobacterial GlmU enzyme – biochemical, glucosamine-1-phosphate acetyltransferase (AID 1376).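 Further: 0% = complete reaction with vehicle and 100% = reaction without substrate.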 The conditions noted are these: M. tuberculosis GlmU acetyltransferase enzyme assay; stronger effect = higher value;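 tested at 30 µM in the primary screen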.
For `Cc1cc(C)c2c(=O)n(CC(=O)NC3CCCC3)sc2n1`, the inhibition is 15% (active).
As for `CCn1c(SCC(=O)OCC(=O)N2c3ccccc3NC(=O)C2(C)C)nnc1-c1ccco1`, the inhibition was 3.17%.
For the compound `COC1=CC(=O)C(O)=C(CCCCCCC/C=C/CCCCCCCC2=C(O)C(=O)C=C(OC)C2=O)C1=O`, the inhibition is 14.3% (active).
As to `O=C(CSc1nc2ccccc2n1CCc1ccccc1)N1CCOCC1`, the inhibition is -3.44%.
`CC(=O)Nc1ccc(S(=O)(=O)Nc2ccc(=O)n(Cc3ccc(Cl)c(Cl)c3)c2)cc1`: the inhibition was -3.3%.
Turning to `COc1ccc(OC)c2c1C(=O)c1ccccc1C2=O`, the inhibition is 1.18%.
The result for `Cc1ccc(N=C2NC(=O)/C(=C/C=C/c3ccco3)S2)cc1` reads 4.9%; that for `Cc1cc(C)n2ncc(C(=O)Nc3ccc4c(c3)OCO4)c2n1`, 1.37%.
To `COc1ccc2[nH]c3c(N4CCc5ccccc5C4)ncnc3c2c1` belongs 0.43%; to `COc1ccc(CN2CCOCC2)c(C)c1C`, -2.85%.
With `O=c1c2[nH]c3cccc(Cl)c3c2ncn1CCN1CCCCC1`, the inhibition was 0.41%.
On to `CCc1ccc(C(=O)N/N=C/c2cccc3ccccc23)nc1`, for which the inhibition was -1.08%.
As for `COc1ccc(C2C(C(C)=O)=C(O)C(=O)N2c2cccnc2)c(OC)c1` (configuration not stated), the inhibition is 12.9% (active).
Consider `COc1ccc(Nc2ccc(Cl)cc2)c(C(=O)O)c1`, for which the inhibition was 11.1%.
In the case of `CN(CC(=O)NCCc1ccc(Cl)cc1)S(=O)(=O)c1ccc2c(c1)c(=O)n(C)c(=O)n2C`, the inhibition was -0.75%.
To `COc1ccc(O)c(/C=N/NC(=S)Nc2cccc(S(=O)(=O)N(C)C)c2)c1` belongs -8.22%; to `O=C(O)/C=C/c1ccc(O)c(O)c1`, 5.24%.
For the compound `COc1cc(/C=C2/SC(=Nc3ccc(O)cc3)NC2=O)cc(OC)c1O`, the inhibition was 7%.
Regarding `CC1(C(=O)OCC(=O)Nc2ccc(C(N)=O)cc2)CC1(Cl)Cl` (configuration not stated), the inhibition was -0.58%.
In the case of `Cc1ccccc1CN1C(=O)CSc2ccc(C(=O)N3CCOCC3)cc21`, the inhibition was 0.57%.
The result for `CCCSC1=N/C(=C\c2ccsc2)C(=O)S1` reads -1.15%; that for `Cc1ccc2c(c1)sc1nc(=O)n(-c3ccc(Cl)cc3)c(=O)n12`, 2.07%.
To `CCOC(=O)C1CCN(c2nc(N)c3c(N)nc(SCC(=O)O)cc3c2C#N)CC1` belongs 14.2% (active); to `Cc1ccc(CCNC(=O)CCS(=O)(=O)c2ccc(Br)cc2)cc1`, -0.29%; to `O=C(Nc1ccc(F)cc1F)N1CCN(c2ncccn2)CC1`, 1.49%.
The result for `O=C(CSc1ccc(Cl)cc1)NN=C1CCCCCC1` reads 0.28%.
`CC(C)CNc1c(N)c(=O)oc2ccccc12`: the inhibition was -2.95%.
Take `Cc1ccc(C(=O)COC(=O)CNC(=O)C(c2ccccc2)c2ccccc2)cc1[N+](=O)[O-]`: the inhibition was 30.6% (active).
To `O=C1c2cccc([N+](=O)[O-])c2C(=O)N1c1ccccc1` belongs 1.03%.
To `O=C(O)c1ccc2c(c1)C(=O)/C(=C\c1ccco1)C2=O` belongs 17.2% (active).
For `CCCNc1nc(C)nc2c1cnn2CCc1ccccc1`, the inhibition was 1.42%.
As for `NC(=O)NNC(=S)Nc1cccc2ccccc12`, the inhibition was 4.54%.
As to `O=C(N1CCN(Cc2ccc3c(c2)OCO3)CC1)C12CC3CC(CC(C3)C1)C2`, the inhibition was 3.26%.
For the compound `COc1ccccc1CCc1nnc(CCC(=O)NC(C)Cc2ccsc2)o1` (configuration not stated), the inhibition was 1.67%.
In the case of `Cc1cc2nccc(-c3ccccn3)n2n1`, the inhibition is -6.43%.
The result for `COc1ccc(CNC(=O)c2cnn3c(C(F)F)cc(C)nc23)cc1` reads 14.5% (active).
For the compound `CS(=O)(=O)N(CC(=O)Nc1ccc(F)cc1F)c1cccc([N+](=O)[O-])c1`, the inhibition was 14.6% (active).
As to `Cn1cnc([N+](=O)[O-])c1Cl`, the inhibition was 2.48%.
For `Cc1c(Nc2cc(N3CCOCC3)c3nonc3c2[N+](=O)[O-])c(=O)n(-c2ccccc2)n1C`, the inhibition is -3.88%.
The result for `CCOC(=O)/C(C#N)=C/Nc1cc(OC)ccc1OC` reads -9.19%; that for `Cc1c(Cl)cc(-n2cnnn2)cc1[N+](=O)[O-]`, 0.95%.
With `CCN(CC)S(=O)(=O)c1cc(NC(=O)COC(=O)CCC(=O)c2cccs2)ccc1C`, the inhibition is 1.97%.
As to `CCC(=O)NC1=C(Cl)C(=O)C(NC(=O)CC)=C(Cl)C1=O`, the inhibition was 15.5% (active).
As for `CC1=NN(c2ccccc2)C(=O)/C1=C/c1c(O)[nH]c(=S)[nH]c1=O`, the inhibition was -4.55%.
As for `O=C(Cn1cnc2c(nnn2Cc2ccc(F)cc2)c1=O)N1CCCc2ccccc21`, the inhibition is -5.31%.
`CC(=O)c1cccc(NC(=O)N2CCC(c3nnc(SCC(N)=O)n3C)CC2)c1`: the inhibition is 12.8% (active).
For the compound `CC(C)C(=O)N1N=C2CCCCC2C1(O)C(F)(F)F` (configuration not stated), the inhibition is -2.41%.
As for `CCCNC(=S)Nc1ccc(CC(=O)OC)cc1`, the inhibition is -4.55%.
With `Cc1cc(C)c2c(=O)n(CC(=O)N3CCC(N4CCCCC4)CC3)sc2n1`, the inhibition is -2.82%.
Consider `Cc1cccc(NC(=O)CN2C(=O)S/C(=C\c3ccc(O)c([N+](=O)[O-])c3)C2=O)c1`, for which the inhibition was 3.95%.
With `O=C(O)c1cc(-c2ccc(/C=N/NC(=S)Nc3ccccc3)o2)ccc1Cl`, the inhibition was 10.1%.
For `O=C1C(Cl)=C(NCCc2ccccc2)C(=O)N1CCc1ccccc1`, the inhibition is 1.54%.
The result for `CC(=O)c1ccc2c(c1)C1C=CCC1C(c1ccc(S(=O)(=O)N3CCOCC3)cc1)N2` (configuration not stated) reads 0.66%; that for `O=C1CSC(=S)N1/N=C/c1ccc(O)c([N+](=O)[O-])c1`, 55.6% (active).
Take `CCN1C(=O)CC(N2CCOCC2)C1=O` (configuration not stated): the inhibition is -3.77%.
`CCN(CC)CCN(Cc1cc2ccc(C)cc2[nH]c1=O)C(=O)NC1CCCCC1`: the inhibition is 14.2% (active).
Consider `Cc1ccccc1/C=C1\SC(=S)N(/N=C/c2cc([N+](=O)[O-])ccc2O)C1=O`, for which the inhibition was -0.74%.
Consider `Cc1ccc2c(c1)C1C=CCC1C(C(=O)O)N2` (configuration not stated), for which the inhibition is 28% (active).
Consider `O=c1/c(=C/c2ccc(O)c([N+](=O)[O-])c2)sc2nc3ccccc3n12`, for which the inhibition is 8.42%.
In the case of `O=C(CSc1nc2ccccc2n1CCc1ccccc1)NC1CC1`, the inhibition was 0.08%.
Turning to `CC1CN(/C(=N\S(=O)(=O)c2ccccc2)c2ccccc2)CC(C)O1` (configuration not stated), the inhibition is -2.86%.
As for `CCOC(=O)c1cnc(SCC(=O)c2ccc3c(c2)OCCO3)nc1N`, the inhibition was -5.31%.
Consider `CNc1ccc(/C=C(\C#N)c2ccccn2)cc1[N+](=O)[O-]`, for which the inhibition was 13.2% (active).
In the case of `O=C(NC(=S)NNC(=O)c1ccccc1F)c1cccnc1`, the inhibition is 3.92%.
`COc1ccc(N2C(=O)CC(N(C)CCc3ccc(OC)c(OC)c3)C2=O)cc1` (configuration not stated): the inhibition was -4.91%.
On to `CNC(=O)COC(=O)c1cc2c(s1)CCCC2`, for which the inhibition was -3.54%.
For `CCN(CC)S(=O)(=O)c1cc(NS(=O)(=O)c2cc(Cl)ccc2Cl)ccc1C`, the inhibition is 3.03%.
On to `Nc1ncnc(Nc2ccc(S(N)(=O)=O)cc2)n1`, for which the inhibition was -0.83%.
As for `Nc1c(C(=O)NCC2CCCO2)sc2nc3c(c(-c4ccco4)c12)CC/C3=C\c1ccco1` (configuration not stated), the inhibition was 12.4%.
With `O=C(N/N=C/c1cccn1-c1cccc(C(=O)O)c1)Nc1ccccc1`, the inhibition is 7.06%.
With `COc1ccc2nc3sc(C(=O)NCCCN4CCc5ccccc5C4)cc3cc2c1`, the inhibition is 5.05%.
In the case of `COc1ccc(OC)c2c1C(=O)C(Cl)=C(Cl)C2=O`, the inhibition was 15.7% (active).
The result for `COc1cc(NC(=O)Nc2ccc(Cl)c(Cl)c2)c(C(=O)O)cc1OC` reads 0.76%; that for `O=C1NN(c2ccccc2)C(=O)/C1=C\c1ccc(-c2cc([N+](=O)[O-])ccc2O)o1`, 9.4%; that for `N#Cc1c(-c2ccccc2)nc(SCC(=O)Nc2ccccc2)[nH]c1=O`, 3.28%.
As for `NS(=O)(=O)c1ccc(CCNC(=O)CCCC2=NS(=O)(=O)c3ccccc3N2)cc1`, the inhibition is 2.45%.
The result for `CCOc1ccc(-c2cc3cc(OC)c(OC)cc3c(C)n2)cc1` reads -1.9%.
In the case of `C/C(=N\NC(=O)c1ccc(F)cc1)c1cccc(NC(=O)c2ccco2)c1`, the inhibition is 1.13%.
In the case of `Cc1ccccc1NC(=O)CS(=O)(=O)c1cn(CC(=O)N2CCOCC2)c2ccccc12`, the inhibition is -2.25%.
Turning to `Cc1ccc(CNC(=O)CCS(=O)(=O)c2ccc(C)cc2)cc1`, the inhibition was -0.32%.
For the compound `Cc1nn(CC(=O)Nc2sc3c(c2C#N)CCC(C(C)(C)C)C3)c(C)c1[N+](=O)[O-]` (configuration not stated), the inhibition is 14.3% (active).
The result for `O=C(N/N=C/c1ccc(-c2cccc([N+](=O)[O-])c2)o1)c1ccccc1O` reads 0.51%; that for `O=[N+]([O-])c1cccc(/C=N/n2c(COc3ccccc3)n[nH]c2=S)c1`, 9.99%.
Regarding `Cc1ccnc(SCc2cn3c(C)cc(C)nc3n2)n1`, the inhibition was -0.65%.
Turning to `COC(=O)C1C(=O)c2c(C)noc2CC1(C)C` (configuration not stated), the inhibition was 7.63%.
With `Oc1c(Cl)cc(Cl)cc1C=Nc1ccc(Br)cc1`, the inhibition is 5.27%.
On to `COc1cccc(/C=N/N2C(=O)CSC2=S)c1O`, for which the inhibition was 5.18%.
`Cc1cccc2cc(C#N)c(NCc3ccccc3)nc12`: the inhibition was 1.49%.
With `c1ccc(-n2nnc(-c3cccnc3)n2)cc1`, the inhibition was 1.76%.
The result for `COCC(C)n1c(C)cc(C(=O)CSc2nnc(Nc3ccccc3F)s2)c1C` (configuration not stated) reads 1.64%; that for `COc1cc(/C=N/N=C2/C(=O)Nc3ccccc32)ccc1O`, 1.01%; that for `COc1ccc(OCC(O)Cn2c(Br)nc3c2c(=O)[nH]c(=O)n3C)cc1` (configuration not stated), -0.99%.

As a reminder, the inhibition is the relative decrease from the control value, in per cent.
